Test results from PubChem BioAssay (Tox21).
Several values for one entry are separate records, joined by “and”; a condition that tells them apart may be missing. Identical values can stand only once. Inconclusive results are not listed. A structure can be active in one record and inactive in another. Activity calls are given as the source filed them. Unless noted, the call rests on the fitted dose curve.

What was measured:
[1] = qHTS assay to identify small molecule agonists of the sonic hedgehog signaling (Shh) pathway (AID 1259368);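 further: NIH/3T3-derived 3T3Gli1-Luc cells carrying a stable Gli1-driven firefly luciferase reporter; series mostly up to about 92 µM; nearly all actives have a fitted effect of over 15% in size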
In short: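 Following a 24 hr incubation with DMSO-dissolved compounds at 37 C, 5% CO2, Gli1-Luc NIH/3T3-derived cells received luciferase reagent for 30 min at room temperature prior to luminescence measurement.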

[2] = qHTS assay to identify small molecule antagonists of the sonic hedgehog signaling (Shh) pathway (AID 1259369); further: nearly all actives have a fitted effect of over 45% in size; further: potency means the concentration at half of the fitted maximal effect
In short: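 Read-out is luminescence from a firefly luciferase gene controlled by the Gli1 response element, in 3T3Gli1-Luc cells pre-incubated 4hr then exposed to compounds and conditioned medium for 24hr.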

[3] = target: Estrogen receptor beta (Homo sapiens) (UniProt Q92731); test: qHTS assay to identify small molecule agonists of the estrogen receptor beta (ER-beta) signaling pathway (AID 1259377; active means well fitted activation curve with a large enough effect in the signal ratio in the repeat runs, not every such curve was filed as active; the % refers to the signal ratio)
Estrogen receptor beta (Homo sapiens), sequence (Q92731 whole entry, looked up): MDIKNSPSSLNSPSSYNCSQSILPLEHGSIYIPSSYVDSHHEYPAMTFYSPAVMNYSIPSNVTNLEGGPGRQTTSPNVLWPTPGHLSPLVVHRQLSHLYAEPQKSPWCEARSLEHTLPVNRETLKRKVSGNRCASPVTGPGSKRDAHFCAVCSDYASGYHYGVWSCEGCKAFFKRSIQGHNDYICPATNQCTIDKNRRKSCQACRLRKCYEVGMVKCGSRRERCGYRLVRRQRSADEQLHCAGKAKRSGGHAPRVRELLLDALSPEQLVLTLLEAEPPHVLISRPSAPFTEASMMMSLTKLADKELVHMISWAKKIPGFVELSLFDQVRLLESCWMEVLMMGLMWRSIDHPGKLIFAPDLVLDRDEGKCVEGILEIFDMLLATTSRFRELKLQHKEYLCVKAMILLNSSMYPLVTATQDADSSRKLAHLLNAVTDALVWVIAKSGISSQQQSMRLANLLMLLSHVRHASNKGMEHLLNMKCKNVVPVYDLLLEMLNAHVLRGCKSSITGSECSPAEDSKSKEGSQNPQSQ
In short: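 HEK293T ER-beta-UAS-bla; 2% charcoal-stripped FBS; cells pre-incubated 6 hr, compound 16 hr, 37C/5% CO2; LiveBLAzer B/G FRET substrate 2 h RT; fluorescence intensity read.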

[4] = target: Estrogen receptor beta (Homo sapiens) (UniProt Q92731); test: qHTS assay to identify small molecule antagonists of the estrogen receptor beta (ER-beta) signaling pathway (AID 1259378; active means well fitted inhibition curve with a large enough effect in the signal ratio in the repeat runs, not every such curve was filed as active; the % refers to the signal ratio)
In short: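 ER-beta-UAS-bla HEK293T cells in 2% charcoal-stripped FBS medium treated with compound plus 1nM final 17-beta-estradiol for 16 hr at 37C. Beta-lactamase reporter read by FRET substrate fluorescence after 2 hours at room temperature.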

[5] = qHTS assay to identify small molecule agonists of the androgen receptor (AR) signaling pathway in the presence of an antagonist - cell viability counter screen (AID 1259379; active means well fitted curve in the direction sought with a large enough effect in the repeat runs; an effect the other way counts as inactive or inconclusive;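 further: MDA-kb2 human breast cancer cells carrying an MMTV luciferase reporter; series mostly up to about 92 µM; nearly all actives have a fitted effect of over 25% in size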)
In short: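 Each compound was tested at 15 concentrations on MDA-kb2 cells in the presence of 3.0uM nilutamide. Viability was measured by CellTiter-Fluor fluorescence after a 16 hr incubation at 37C in a CO2-free atmosphere.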

[6] = qHTS assay to identify small molecule agonists of the estrogen receptor beta (ER-beta) signaling pathway - cell viability counter screen (AID 1259380; active means well fitted curve in the direction sought with a large enough effect in the repeat runs; an effect the other way counts as inactive or inconclusive; further: nearly all actives have a fitted effect of over 30% in size)
In short: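 Compounds dissolved in DMSO were pin-transferred onto ER-beta-UAS-bla HEK293T cells that had settled 6 hr, and exposure ran 16 hr at 37C. Following the reporter read, CellTiter-Glo luminescence after 30 min at room temperature indicated cytotoxicity.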

[7] = qHTS assay to identify small molecule antagonists of the estrogen receptor beta (ER-beta) signaling pathway - cell viability counter screen (AID 1259382; active means well fitted curve in the direction sought with a large enough effect in the repeat runs; an effect the other way counts as inactive or inconclusive; further: series mostly up to about 92 µM; nearly all actives have a fitted effect of over 55% in size)
In short: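 CellTiter-Glo ATP luminescence measured after the LiveBLAzer read in the same wells; ER-beta-UAS-bla HEK293T cells, 16 hr compound treatment with 1nM 17-beta-estradiol agonist at 37C, 5% CO2.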

[8] = qHTS assay to identify small molecule agonists or antagonists of the thyroid stimulating hormone receptor (TSHR) signaling pathway - wild type cell line counter screen (AID 1259384)
In short: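 Wild-type Hek293 cells, 800/well, 18 h at 37C, then compound with Ro20-1724 for 30 min RT. cAMP by HTRF (cAMP-d2/anti-cAMP cryptate), 1 h RT, fluorescence read. 15 concentrations, triplicates.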

[9] = target: Estrogen receptor (Homo sapiens) (UniProt P03372); test: qHTS assay to identify small molecule agonists of the estrogen receptor alpha (ER-alpha) signaling pathway in the presence of an antagonist (AID 1259383); further: top concentration of the series differs between compounds; nearly all actives have a fitted effect of over 15% in size
Estrogen receptor (Homo sapiens), sequence (P03372 whole entry, looked up): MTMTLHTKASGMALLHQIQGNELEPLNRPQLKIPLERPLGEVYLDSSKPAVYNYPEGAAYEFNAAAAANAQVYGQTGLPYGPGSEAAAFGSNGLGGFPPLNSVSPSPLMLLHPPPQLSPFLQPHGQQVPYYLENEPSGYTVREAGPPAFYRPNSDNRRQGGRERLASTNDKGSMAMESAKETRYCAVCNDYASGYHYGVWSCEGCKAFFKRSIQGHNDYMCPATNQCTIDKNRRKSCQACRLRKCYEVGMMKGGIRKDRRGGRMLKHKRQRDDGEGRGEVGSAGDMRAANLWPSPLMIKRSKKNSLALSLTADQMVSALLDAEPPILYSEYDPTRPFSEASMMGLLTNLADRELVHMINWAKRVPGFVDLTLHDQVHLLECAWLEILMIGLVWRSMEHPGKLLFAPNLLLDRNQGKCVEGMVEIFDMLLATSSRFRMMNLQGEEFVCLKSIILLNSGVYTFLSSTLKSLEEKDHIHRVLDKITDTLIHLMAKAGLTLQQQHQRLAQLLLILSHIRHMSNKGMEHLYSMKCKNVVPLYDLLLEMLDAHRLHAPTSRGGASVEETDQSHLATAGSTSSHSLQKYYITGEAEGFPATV
In short: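 Luminescent ERE-luciferase reporter, VM7Luc4E2 cells (endogenous ER-alpha); 10.0nM ICI-182,780 final; 15-point compound titration; 22hr at 37C; ONE-Glo, 30min RT.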

[10] = target: Androgen receptor (Homo sapiens) (UniProt P10275); test: qHTS assay to identify small molecule agonists of the androgen receptor (AR) signaling pathway in the presence of an antagonist (AID 1259381); further: nearly all actives have a fitted effect of over 15% in size; further: potency means the concentration at half of the fitted maximal effect
Androgen receptor (Homo sapiens), sequence (P10275 whole entry, looked up): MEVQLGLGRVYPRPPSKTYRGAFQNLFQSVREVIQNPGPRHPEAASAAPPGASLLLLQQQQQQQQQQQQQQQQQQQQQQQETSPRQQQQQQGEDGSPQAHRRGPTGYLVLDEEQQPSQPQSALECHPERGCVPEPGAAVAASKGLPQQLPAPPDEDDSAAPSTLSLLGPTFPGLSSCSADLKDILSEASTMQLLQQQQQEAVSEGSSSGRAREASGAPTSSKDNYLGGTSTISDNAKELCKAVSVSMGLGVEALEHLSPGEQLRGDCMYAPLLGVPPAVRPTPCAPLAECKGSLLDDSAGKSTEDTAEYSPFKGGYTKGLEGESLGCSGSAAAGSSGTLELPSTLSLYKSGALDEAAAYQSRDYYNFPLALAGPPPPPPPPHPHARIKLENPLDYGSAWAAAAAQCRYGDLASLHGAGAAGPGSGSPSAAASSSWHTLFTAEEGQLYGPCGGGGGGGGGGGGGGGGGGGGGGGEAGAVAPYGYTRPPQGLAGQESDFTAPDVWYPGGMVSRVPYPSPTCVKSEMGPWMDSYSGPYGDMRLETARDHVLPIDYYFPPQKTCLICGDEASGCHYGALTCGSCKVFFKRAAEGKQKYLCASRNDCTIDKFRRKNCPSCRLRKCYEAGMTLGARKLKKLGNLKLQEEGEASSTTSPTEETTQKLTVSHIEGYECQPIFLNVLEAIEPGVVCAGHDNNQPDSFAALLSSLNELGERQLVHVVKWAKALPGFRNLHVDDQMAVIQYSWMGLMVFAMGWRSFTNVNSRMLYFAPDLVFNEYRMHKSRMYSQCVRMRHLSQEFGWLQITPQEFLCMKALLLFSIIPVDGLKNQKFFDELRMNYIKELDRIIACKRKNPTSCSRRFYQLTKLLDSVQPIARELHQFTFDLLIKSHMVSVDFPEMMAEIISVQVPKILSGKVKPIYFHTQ
In short: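 Plated MDA-kb2 cells (3,000/well) were pre-incubated 5hr, given nilutamide (3.0uM final) or buffer, then dosed with compounds in DMSO at 15 concentrations. Luciferase activity was quantified by luminescence after 16hr at 37C.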
On the % scale 0 is the no-effect control and ±100 the full control effect.

CC/C=C\CC/C=C/C(OCC)OCC
inactive: outcome [1] | outcome [3] | outcome [4] | Potency [5] | Potency [6] | Potency [7] | outcome [8]
active: Potency [2] 27.3 µM

O=c1[nH]c(=O)n([C@H]2C[C@H](O)[C@@H](CO)O2)cc1I
inactive: outcome [1] | Potency [2] | outcome [3] | outcome [4] | Potency [5] | Potency [7] | outcome [8]

c1ccc([C@H]2CN3CCSC3=N2)cc1
inactive: outcome [1] | Potency [2] | outcome [3] | outcome [4] | Potency [5] | Potency [7] | Potency [9] | outcome [8]

CCOC(=O)[C@H](CCc1ccccc1)N[C@@H](C)C(=O)N1[C@H](C(=O)O)C[C@@H]2CCC[C@@H]21
inactive: outcome [1] | Potency [2] | outcome [3] | outcome [4] | Potency [5] | Potency [6] | Potency [7] | Potency [9] | outcome [8]

O=C(O)COc1nn(Cc2ccccc2)c2ccccc12
active: Potency [10] 33.5 µM
inactive: outcome [1] | Potency [2] | outcome [3] | outcome [4] | Potency [5] | Potency [7] | Potency [9] | outcome [8]

Nc1ccccc1S(=O)(=O)O
inactive: outcome [1] | Potency [2] | outcome [3] | outcome [4] | Potency [5] | Potency [6] | Potency [7] | outcome [8]

CCN(CC)CCNC(=O)c1cc(S(C)(=O)=O)ccc1OC
inactive: outcome [1] | Potency [2] | outcome [3] | outcome [4] | Potency [5] | Potency [6] | Potency [7] | Potency [9] | outcome [8]

NC(=O)c1ccc(N)cc1
inactive: outcome [1] | Potency [2] | outcome [3] | outcome [4] | Potency [5] | Potency [6] | Potency [7] | Potency [9] | outcome [8]

O=C[C@H](O)[C@@H](O)[C@H](O)[C@H](O)CO
inactive: outcome [1] | Potency [2] | outcome [3] | outcome [4] | Potency [5] | Potency [7] | Potency [9] | outcome [8]

C1CN(CCOCCN2CCOCC2)CCO1
inactive: outcome [1] | Potency [2] | outcome [3] | outcome [4] | Potency [5] | Potency [7] | Potency [9] | outcome [8]

CC(C)c1cc2c(cc1S(=O)(=O)O)[C@@]1(C)CCC[C@@](C)(C(=O)O)[C@@H]1CC2
inactive: outcome [1] | Potency [2] | outcome [4] | Potency [5] | Potency [6] | Potency [7] | Potency [9] | outcome [8]

O=c1n(CCO)c(=O)n(CCO)c(=O)n1CCO
inactive: outcome [1] | outcome [3] | outcome [4] | Potency [6] | Potency [7] | Potency [9] | outcome [8]
inactive and 27.3 µM (active): Potency [2]

N=c1nc(N2CCCCC2)cc(N)n1O
inactive: outcome [1] | Potency [2] | outcome [3] | outcome [4] | Potency [7] | Potency [9] | outcome [8]

O=C1CC2CC1C1CCCC21 (stereo not drawn)
inactive: outcome [1] | Potency [2] | outcome [4] | Potency [5] | Potency [6] | Potency [7] | Potency [9] | outcome [8]
active: Potency [10] 27.3 µM

NS(=O)(=O)c1ccc(C(=O)O)cc1
inactive: outcome [1] | Potency [2] | outcome [3] | Potency [5] | Potency [6] | Potency [10] | Potency [7] | Potency [9] | outcome [8]

OC1CCCCC1c1ccccc1 (stereo not drawn)
inactive: outcome [1] | Potency [2] | outcome [3] | outcome [4] | Potency [6] | Potency [10] | Potency [7] | Potency [9] | outcome [8]

FC1(F)C(F)(F)C(F)(F)C2(F)C(F)(F)C(F)(F)C(F)(F)C(F)(F)C2(F)C1(F)F (stereo not drawn)
inactive: outcome [1] | Potency [2] | outcome [4] | Potency [5] | Potency [6] | Potency [10] | Potency [7] | Potency [9] | outcome [8]

COc1nc(N)nc2c1ncn2[C@@H]1O[C@H](CO)[C@@H](O)[C@@H]1O
inactive: outcome [1] | Potency [2] | outcome [4] | Potency [5] | Potency [6] | Potency [7] | outcome [8]

CC(C)OC(=O)c1ccccc1
inactive: outcome [1] | Potency [2] | outcome [3] | outcome [4] | Potency [6] | Potency [7] | Potency [9] | outcome [8]

CCOC(=O)C(=O)OCC
inactive: outcome [1] | Potency [2] | outcome [4] | Potency [5] | Potency [6] | Potency [7] | Potency [9] | outcome [8]

CC(C)CCCC(C)N (stereo not drawn)
inactive: outcome [1] | Potency [2] | outcome [3] | outcome [4] | Potency [7] | Potency [9] | outcome [8]

COC(=O)c1ccc(C)cc1C1=NC(C)(C(C)C)C(=O)N1 (stereo not drawn)
inactive: outcome [1] | Potency [2] | outcome [4] | Potency [5] | Potency [6] | Potency [7]

CCOc1ccc(C(=O)OCCN(CC)CC)cc1
inactive: outcome [1] | Potency [2] | outcome [4] | Potency [5] | Potency [6] | Potency [10] | Potency [7] | outcome [8]

CC(C)=CCCC(C)CC(=O)O (stereo not drawn)
inactive: outcome [1] | Potency [2] | outcome [4] | Potency [5] | Potency [6] | Potency [7] | outcome [8]

O=C(O)CN(CCOCCOCCN(CC(=O)O)CC(=O)O)CC(=O)O
inactive: activity change [1] -0.0947% [at 0.349 µM] | activity change, negative = inhibition [2] 23.6% [at 0.349 µM] | activation [3] -3.04% [at 0.348 µM] | activity, negative = inhibition [4] -7.82% [at 0.349 µM] | activity change, negative = cytotoxicity [6] 9.83% [at 0.349 µM] | activity change, negative = cytotoxicity [7] 2.26% [at 0.349 µM] | cAMP activity change [8] 3.85% [at 0.349 µM]

NC(=O)Nc1ccccc1
inactive: outcome [1] | Potency [2] | outcome [4] | Potency [5] | Potency [6] | Potency [7] | Potency [9] | outcome [8]
